PubChem BioAssay AID449762 (Southern Research Specialized Biocontainment Screening …, 2010)
The whole screen tested about 330,000 compounds, of which about 1,900 (0.58%) were called active. Roughly 4% stayed inconclusive and do not appear here. Only a sample is shown. Results with a measured potency or affinity are listed apart. A number with no mark means an inactive call. Rule as the data show it: inconclusive = inhibition above about 70% without an active follow-up result; inactive = below that.

Assay: M. tuberculosis growth inhibition, HTS (AID 449762);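 also: bacterial growth assessed after seven days of incubation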
Settings: M. tuberculosis H37Rv growth inhibition, 7H9 media; at 25 µM; hits give high values

| Structure (SMILES) | inhibition |
| --- | --- |
| CCOC(=O)Cc1csc(NC(=O)CCSc2ccccc2)n1 | 5.94% |
| COC(=O)c1ccc(CSc2ncnc3c2sc2nc(N4CCOCC4)c4c(c23)CCCC4)o1 | -0.71% |
| COC(=O)CSc1ncnc2c1sc1nc(N3CCOCC3)c3c(c12)CCCC3 | -2.32% |
| O=c1cnnc(Nc2ccc(Nc3ccccc3)cc2)[nH]1 | 14% |
| CC(C)c1ccc(NC(=O)CCS(=O)(=O)c2cccc3nonc23)cc1 | 6.08% |
| O=C(C1CCC1)N1CCN(S(=O)(=O)c2ccc(F)cc2)CC1 | -11% |
| CCOc1ccc(/C=C2/C(=N)N3OC(C)=CC3=NC2=O)cc1OC | 2.41% |
| CN(CCO)c1cc(N2CCCCC2)c2nonc2c1[N+](=O)[O-] | -7.07% |
| CN(CCO)c1cc(N2CCC3(CC2)OCCO3)c2nonc2c1[N+](=O)[O-] | -10.9% |
| Cc1cc(C)cc(NC(=O)CCn2c(=S)[nH]c3ccccc3c2=O)c1 | 3.81% |
| Cc1cccc(OCCCCNCc2ccccc2)c1 | 0.71% |
| Clc1ccc(Cl)c(OCCCCNCc2ccccc2)c1 | 6.87% |
| COc1cc(Br)c(/C=C/c2ccc3cccc(O)c3n2)cc1OC | 15.4% |
| COc1ccc(Br)cc1/C=C/c1ccc2cccc(O)c2n1 | 69.8% |
| On1c(-c2ccc(Cl)cc2)nc2ccccc21 | 67.2% |
| COc1cc(CNn2nnnc2N)cc(Br)c1OCc1c(Cl)cccc1Cl | 0.85% |
| Cc1ccc(N2CCN(S(=O)(=O)N3CCCCC3)CC2)cc1C | -2.98% |
| CCOC(=O)C1=C(C)NC(SCC(N)=O)=C(C#N)C1c1cccs1 (configuration not stated) | -3.02% |
| CCOC(=O)C1=C(C)NC(SCC(=O)Nc2cc(C)on2)=C(C#N)C1c1cccs1 (configuration not stated) | -1.09% |
| O=C(COC(=O)c1cc(=O)[nH]c2ccccc12)NC(=O)c1ccccc1 | -1.53% |
| COc1ccc(Nc2nc(CC(C)=O)ns2)cc1OC | -2.22% |
| O=C1CN(C(=O)CN2C(=O)NC(c3ccccc3)(c3ccccc3)C2=O)c2ccccc2N1 | -4.74% |
| CC(=O)N1CCN(C(=O)c2ccc(-c3cccc(C(F)(F)F)c3)o2)CC1 | -1.68% |
| O=C(c1ccc(-c2cccc(C(F)(F)F)c2)o1)N1CCCCCCC1 | 4.53% |
| CCCCS(=O)(=O)N1CCC(C(=O)Oc2ccccc2OC)CC1 | 28.5% |

| Structure (SMILES) | inhibition |
| --- | --- |
| Cc1ccc(C(C(=O)Nc2ccc3c(c2)OCO3)N(C)C(=O)Cc2c[nH]c3ccccc23)cc1 (configuration not stated) | -1.34% |
| C/C(=C\C(=S)Nc1ccccc1)Nc1cccc2ccccc12 | 64.1% |
| C/C(=C\C(=S)Nc1ccccc1)Nc1ccccc1 | 3.81% |
| O=C(CC1CCCCC1)NCCCN1CCOCC1 | -0.7% |
| O=C(CSc1nc2[nH]c(=O)cc(O)c2s1)Nc1ccc(Br)cc1 | -3.77% |
| CC(=O)N1CCc2cc(Br)cc(S(=O)(=O)NCC3CCCO3)c21 (configuration not stated) | 0.13% |
| COc1cc2cc(C(=O)N(C)Cc3ccccc3)[nH]c2cc1OC | 6.88% |
| COCCCn1c(SCc2ccccc2)nc2cc(OC)c(OC)cc2c1=N | -2.27% |
| COCCCn1c(SCc2ccc(OC)cc2)nc2cc(OC)c(OC)cc2c1=N | -4.77% |
| O=C(CN1C(=O)NC2(CCCC2)C1=O)OCc1cccc(Br)c1 | -6.4% |
| O=C(NC1CCSc2ccccc21)c1ccccc1Cl (configuration not stated) | 43.4% |
| O=C(NC1CCSc2ccccc21)c1ccccc1F (configuration not stated) | 12.7% |
| COc1ccc(OCc2n[nH]c(=S)n2-c2ccc(C)cc2)cc1 | 3.01% |
| Cc1cc(=O)[nH]c(N/N=C/c2c(C)nn(-c3ccc(F)cc3)c2Cl)n1 | 0.52% |
| Oc1ccc(N=Nc2n[nH]c(-c3ccc(Br)cc3)n2)cc1 | 4.79% |
| Cc1ccc(-c2nc(N=Nc3ccc(O)cc3)n[nH]2)cc1 | 4.83% |
| CCC(CO)Oc1cc(NC(=O)c2ccc(N)cc2)c2ncn(C(C)C)c2c1 (configuration not stated) | 4.76% |
| O=[N+]([O-])c1ccc(COc2ccc(-c3[nH]ncc3-c3ccccc3)c(O)c2)cc1 | -2.72% |
| CCOc1ccc(-c2[nH]ncc2-c2ccccc2)c(O)c1 | 9.38% |
| COc1ccc(-c2[nH]ncc2-c2ccc(Cl)cc2)c(O)c1 | 41.7% |
| COc1ccc(-c2cn[nH]c2-c2ccc(OCc3ccc([N+](=O)[O-])cc3)cc2O)cc1 | 8.94% |
| Cc1cc(N2C(=O)C3CC=CCC3C2=O)cc(C)c1Br (configuration not stated) | 4.22% |
| CC(=NNC(=O)c1ccc(NS(=O)(=O)c2ccc(Br)cc2)cc1)c1cccnc1 | 9.29% |
| CC(C)Cc1nc2sc3c(=O)[nH]cnc3c2c2c1CCCC2 | 1.08% |
| CCN(CC)C(=O)CNC(=S)N(CCCN1CCOCC1)Cc1cccs1 | 1.2% |

| Structure (SMILES) | inhibition |
| --- | --- |
| CCc1cc(-c2[nH]ncc2-c2ccc([N+](=O)[O-])cc2)c(O)cc1OC | 1.64% |
| CCCCn1c(NC(=S)Nc2ccccc2)nc2ccccc21 | 2.6% |
| CCCn1c(NC(=S)Nc2ccccc2)nc2ccccc21 | 2.43% |
| CSc1nc2ccsc2c(=O)n1-c1ccccn1 | -2.21% |
| CCn1c(C)nc2cc(C(=O)OC)ccc21 | -7.44% |
| CCn1c(C)nc2cc(C(=O)OCCC(F)(F)F)ccc21 | -1.06% |
| COc1ccccc1C(=O)NC(CCSC)C(=O)OCC(=O)N1CCCC1=O (configuration not stated) | -5.17% |
| COc1ccc(-c2c(C#Cc3ccsc3)c3cc(-c4ccc5cc[nH]c5c4)ccc3n2C)cc1 | -6.96% |
| CN(C)CCN(Cc1ccccc1)C(=O)[C@H](Cc1ccccc1)N1C(=O)c2ccccc2C1=O | -1.93% |
| COc1ccc(NC(=O)CSc2nc(SC)ns2)c(OC)c1 | 4.38% |
| CSc1nsc(SCC(=O)Nc2ccccc2C(N)=O)n1 | 2.11% |
| O=C(O)c1cccc(N2C(=O)/C(=C/c3ccc([N+](=O)[O-])cc3)C=C2c2ccccc2)c1 | 7.59% |
| O=C1/C(=C/c2ccc([N+](=O)[O-])cc2)C=C(c2ccccc2)N1c1ccccc1 | 10.5% |
| COc1ccc(-n2c(SCC(=O)N3CCc4ccccc43)nnc2-c2c[nH]c3ccccc23)cc1 | 7.85% |
| COc1ccccc1N(CC(=O)NC(C)(C)C)C(=O)CCC(=O)Nc1nccs1 | -0.5% |
| CC1(CCc2ccccc2)NC(=O)N(CC(=O)Nc2ccc(S(N)(=O)=O)cc2)C1=O (configuration not stated) | 0.35% |
| NC[C@H](Cc1ccccc1)NCCCCC1CCCCC1 | -8.88% |
| CNC[C@@H](C)NC[C@@H](Cc1ccccc1)NCCc1ccccc1 | 1.77% |
| COc1cccc(NC(=O)COC(=O)c2ccccc2SCC(=O)N2CCCC2)c1 | 5.04% |
| Cc1cc(=O)[nH]c(Nc2cccc(Cl)c2C)n1 | 1.14% |
| O=C(NS(=O)(=O)c1ccccc1Cl)c1ccc[nH]1 | 2.54% |
| CCOc1ccc(C(C)NC(=O)Cc2ccccc2)cc1OCC (configuration not stated) | -8.29% |
| OCCNc1nc(N2CCN(Cc3ccccc3)CC2)nc2ccccc12 | 5.92% |
| OCCN1CCN(c2nc(NCc3ccco3)c3ccccc3n2)CC1 | -0.19% |
| CCc1cccc(CC)c1NC(=O)CSc1nc2ccc(N3C(=O)C4C(C3=O)[C@H]3C=C[C@@H]4C3)cc2s1 (some centres not stated) | -9.69% |

| Structure (SMILES) | inhibition |
| --- | --- |
| CCc1cccc(CC)c1NC(=O)CSc1nc2ccc(N3C(=O)C4C5C=CC(C5)C4C3=O)cc2s1 (configuration not stated) | -11% |
| COc1cc(C(=O)Nc2cccc(S(=O)(=O)NCc3ccco3)c2)cc(OC)c1OC | 0.68% |
| COc1ccc(CCC(C)NC(=O)CCc2ccccc2)c(OC)c1 (configuration not stated) | 4.05% |
| COc1cc(/C=N/NC(=O)c2csc3c2CCCC3)ccc1OCCN1CCOCC1 | -0.72% |
| COc1cc(/C=N/NC(=O)c2cc3ccccc3cc2O)ccc1OCCN1CCCCC1 | 9.28% |
| COc1ccccc1CNC(=O)CN1CCN(S(=O)(=O)c2cccs2)CC1 | -5.5% |
| CSCCC(NS(=O)(=O)c1ccc(Cl)cc1)C(=O)OCC(=O)NC1CCCCC1 (configuration not stated) | 1.43% |
| COc1ccc(NC2=NC(C)(C)CS2)cc1 | -0.92% |
| Cc1ccc(C(=O)CCNc2ccc(Br)cc2)o1 | -5.24% |
| Cc1ccc(C(=O)CNc2ccc(Br)cc2)cc1 | 2.6% |
| CC12CCC(C(=O)Nc3cccc4ccccc34)(C1Br)C2(C)C (configuration not stated) | 5.17% |
| CCCCOc1ccc(-c2nc(SCC(N)=O)n[nH]2)cc1 | 48.6% |
| CCOc1ccc(-c2cnc(SCC(N)=O)nc2N)cc1 | 62.7% |
| CCC1(c2ccc(F)cc2)NC(=O)N(CC(=O)N2c3ccccc3NC(=O)C2(C)C)C1=O (configuration not stated) | 1.45% |
| CCOc1ccc(-n2c(Cc3ccccc3)nnc2SCc2c(C)noc2C)cc1 | -5.75% |
| Oc1ccc(-c2nc3ccc4ccccc4c3c3c2CCC3)cc1O | -2.27% |
| COc1cc(-c2nc3ccc4ccccc4c3c3c2CCC3)ccc1O | -4% |
| Cc1ccccc1NC(=O)CN1C(=O)NC2(CCc3ccccc32)C1=O (configuration not stated) | 8.44% |
| CC/C(=N\Nc1ccnc2cc(Cl)ccc12)c1ccc(O)cc1 | 9.75% |
| Clc1ccc2c(NNc3ccccc3Cl)ccnc2c1 | 64.1% |
| Oc1ccc(Nc2ccnc3cc(Cl)ccc23)cc1 | 7.94% |
| C/C(=N/Nc1ccnc2cc(Cl)ccc12)c1ccc(N)cc1 | -2.9% |
